Bioassay records as filed in PubChem.
Tgondii IFNg = T. gondii growth inhibition under IFN-gamma; Toxoplasma gondii growth in IFN-gamma-treated host cells; active compounds read low; activity change, negative = inhibition, % (no concentration beside the values); 69,000 compounds, 3.8% hits; AID 1259416; in the data active means activity change below about -70%, passing the limit was not always enough;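 further: host cells are HeLa cells infected with Toxoplasma gondii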
Active calls of the source: *; i = inactive. This is one part of a sample in which hits are shown more often than they occur.

SMILES	Tgondii IFNg
CCN1c2ccccc2C(=O)NC12CCN(C(=O)Cc1ccc(OC)cc1)CC2	-53
CCOc1ccc(C2CCCN2C(=O)c2ccc(-n3cnnn3)cc2)cc1 (stereo not given)	8
COc1ccc(C(=O)N2CCN(c3cnn(C)c(=O)c3Cl)CC2)cc1OC	0
Cc1cc(C)n(CCNC(=O)c2cccc(C#CC(C)(C)O)c2)c(=O)n1	-5
CCOc1ccc(-c2nc(Cn3nnc(C(=O)Nc4cc(F)ccc4C)c3C)c(C)o2)cc1	73
CCc1c(C)nn(CC(=O)N2CCC(c3nn(C)c(=O)n3CC)CC2)c1C	2
O=C(NCc1cccc(F)c1)c1nc2c(o1)CN(c1ncccn1)C2	-61
CCc1nn(C)c(Cl)c1CN1CCC(C(=O)N2CCOCC2)CC1	-41
Cc1ccc(C)c(CCNC(=O)CC2C(=O)NCCN2C(C)C)c1 (stereo not given)	6
Cc1oc(-c2ccccc2)nc1Cc1noc(COc2ccccc2)n1	-36
C[C@@H]1CN(S(=O)(=O)c2cccc(F)c2)CC[C@@]12CCC(C(=O)NCC1CC1)O2 (stereo not given in full)	4
COc1ccc(C(=O)N2C[C@@H]3[C@H](c4ccccc42)[C@H](CO)N3Cc2ccccc2Cl)cc1	-1
Cc1ccc(S(=O)(=O)Nc2ccc3c(c2)C(=O)N([C@H](C)CO)C[C@H](C)[C@H](CN(C)S(=O)(=O)c2cccs2)OCCCC[C@@H](C)O3)cc1	-19
COC(=O)c1c(NCCC(C)C)c2cccc(Cl)c2[nH]c1=O	-85*
Cc1ccc(NC(=O)CC(=O)NCc2ccc(CN3CCCC3)cc2)cc1	-21
CN(C)CC/C=C1/c2ccccc2Sc2ccc(Cl)cc21	-62
CN1CCC(Nc2ncc3ncnc(Nc4ccc(F)c(Cl)c4)c3n2)CC1	-30
COCCN1C(=O)CCc2cc(NC(C)=O)ccc21	-28
CC(c1cccc(-c2ccc3[nH]c(=O)[nH]c(=O)c3c2)c1)N1CCCC1 (stereo not given)	-71*
Cc1cc2cc(NC(=O)c3nc4ccccc4n(C)c3=O)cc(Cl)c2o1	28
COc1ccc(C)cc1NC(=O)Cn1ncc2c(N3CCOCC3)ncnc21	-44
Cc1ccnn1CC(C)c1cc(=O)n2[nH]cc(C(=O)Nc3ccc(Cl)cc3)c2n1 (stereo not given)	21
CCn1c(=O)c(-c2nc(-c3ccccc3Br)no2)c(O)c2cc(F)ccc21	1
O=C(Cn1ncc2c(N3CCN(c4ccccn4)CC3)ncnc21)Nc1ccc(Cl)cn1	-83*
CCc1nc(C)c(C(=O)NCCc2nc(C)c(C)s2)o1	-7
SMILES	Tgondii IFNg
COc1ccc(-n2nc(C)cc2NC(=O)Cn2c(=O)cc(C)c3ccccc32)cc1	3
COc1cc(CCC(=O)N2CCC3(CC2)Nc2cc(F)ccc2-n2cccc23)cc(OC)c1OC	37
CCO[C@@H]1C[C@H]2CN(S(=O)(=O)c3cccs3)CCN2C1	2
Cc1nc2nnc3ccc(C(=O)N(C)C)cc3c2n1-c1ccccc1	-3
Cn1c(CNS(=O)(=O)c2ccc(Cl)cc2)cc2ccccc21	33
CC(C)c1cc(C2CCN(C(=O)c3ccc(-c4ncn[nH]4)cc3)CC2)[nH]n1	-6
CCOCC1CN(C(=O)c2cccs2)Cc2nn(C)cc21 (stereo not given)	-2
CC(=O)N(c1ccc(NS(=O)(=O)c2cccs2)cn1)S(=O)(=O)c1cccs1	-102*
O=C(Cn1ncc2c(N3CCOCC3)ncnc21)NCCC1=CCCCC1	8
COc1ccc(C(=O)N2CCCC2c2nc3ccccc3[nH]2)cc1Cn1nc(C)cc1C (stereo not given)	-57
CCN(CC)CCNC(=O)c1ccccc1I	12
O=C(Cn1ncc2c(N3CCCC3)ncnc21)NCc1ccc(Br)cc1	61
CCN1C(=O)CCc2cc(NS(=O)(=O)c3cccc(C)c3)ccc21	-43
CC1CC(C)(C)N2C(=O)C(=O)c3cc(OC(=O)c4ccccc4)cc1c32 (stereo not given)	-96*
COc1cccc(-c2nc(Cn3nnc(C(=O)Nc4ccccc4C)c3C)c(C)o2)c1OC	49
COc1ccc(-c2nc(Nc3ccc(C)cc3Cl)c3ccccc3n2)cc1	-12
COCCN1C(=O)CCC12CCC(NCc1cccc(C)n1)CC2 (stereo not given)	-1
O=C(O)COCCN1CCN([C@H](c2ccccc2)c2ccc(Cl)cc2)CC1	23
COc1cc(NC(=O)Nc2ccc(OC(F)(F)F)cc2)cc(C(F)(F)F)c1	-96*
COc1ccc(CN2CCc3cnn(C)c3C2COCC2CC2)cc1 (stereo not given)	-18
OC[C@H]1O[C@@H](n2cnc3c(Nc4ccccc4)ncnc32)[C@H](O)[C@@H]1O	-83*
C[C@H](CO)N1C[C@H](C)[C@@H](CN(C)Cc2cccc3c2OCCCO3)OCc2cnnn2CCCC1=O	201
Cc1oc(-c2ccc(C(=O)NCc3ccc(OC(C)C)cc3)cc2)nc1CN1CCc2ccccc21	-88*
CC1CCCCN1C(=O)c1cc(-c2cnc(-c3ccccc3)nc2)cn1C (stereo not given)	i
COc1cccc(S(=O)(=O)N2C[C@@H]3N[C@H](C2)C3c2ccc(-c3ccccc3F)cc2)c1 (stereo not given in full)	-31
Nc1c2c(nc3ccccc13)CCCC2	-16
C[C@@H]1CN([C@@H](C)CO)C(=O)c2cc(NS(=O)(=O)c3ccc(Cl)cc3)ccc2O[C@@H](C)CCCCO[C@@H]1CN(C)Cc1ccncc1	-113*
c1cncc(-c2noc(C3CCCN(C4CCC5(CCNCC5)CC4)C3)n2)c1 (stereo not given)	-6
O=C(Nc1ccccc1)N1CCCC2(CCCN2Cc2ccc(Cl)cc2)C1 (stereo not given)	12
